In the library only some 12% were active in any assay of this set; here they are far more common.
ALDH1A1 inh = qHTS Assay for Inhibitors of Aldehyde Dehydrogenase 1 (ALDH1A1); 220,000 compounds, 7.3% hits; Aldehyde dehydrogenase 1A1 (Homo sapiens), P00352; Potency, µM (titrated, usually from 75.3 µM), without a hit: top-dose activity, negative = inhibition, hits mostly inhibitors; Purified ALDH1A1, NADH fluorescence, propionaldehyde substrate; AID 1030, 2008; active means well fitted inhibition curve with a large enough effect, not every such curve was filed as active; inconclusive means small, poorly fitted or top-dose-only effect, or another doubt; inactive means no such curve, though single readings can be large or run the other way;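 further: plate controls were no enzyme wells and a reference inhibitor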
Gal4-VP16 FLuc = VP16 counterscreen qHTS for inhibitors of ROR gamma transcriptional activity; Drosophila S2 Gal4-VP16 UAS-luciferase, luminescence, 20 h; Potency, µM (titrated, usually from 53.6 µM), for the others: top-dose activity, negative = inhibition, actives largely listed as inhibitors; 310,000 compounds, 3.5% hits;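 further: Gal4-VP16 expression switched on by copper sulfate through the metallothionein promoter; nearly all actives have a fitted effect of over 50% in size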
Sfp inh = qHTS Assay for Inhibitors of Bacillus subtilis Sfp phosphopantetheinyl transferase (PPTase); AID 1490, 2009; Potency, µM, for the others: largest response in the series, negative = inhibition, hits mostly inhibitors; 310,000 compounds, 3.5% hits; Biochemical Sfp PPTase activity, qHTS;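 further: the enzyme is Sfp with the accession as filed and its product quenches rhodamine fluorescence; 0% = enzyme reaction without inhibitor and -100% = no enzyme wells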
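After 15 min at room temperature with compound, 15 nM Sfp received 5 uM rhodamine-CoA plus 12.5 uM BHQ-2-ybbR (50 mM Hepes pH 7.6, 10 mM MgCl2). Rate came from the fluorescence difference over 30 min, ex 525/em 598 nm.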
PLK1 PBD inh = qHTS for Inhibitors of PLK1-PDB (polo-like kinase 1 - polo-box domain): Primary Screen. Plk1 PBD binding of FITC phosphopeptide, fluorescence polarization. Potency, µM, without a hit: max response, negative = inhibition, most hits filed as inhibitors. 360,000 compounds, 2.8% hits. AID 720504, 2013; further: series mostly up to about 57 µM; nearly all actives have a fitted effect of over 65% in size
RORgamma inh = qHTS for inhibitors of ROR gamma transcriptional activity; Drosophila S2 Gal4-RORgamma UAS-luciferase reporter, 20 h; Potency, µM (top dose mostly 53.6 µM), for inactives: at the highest dose activity change, negative = inhibition, most hits filed as inhibitors; 310,000 compounds, 5.4% hits; further: nearly all actives have a fitted effect of over 60% in size
Target sequence (P51450 whole entry, looked up, the tested form may be a part): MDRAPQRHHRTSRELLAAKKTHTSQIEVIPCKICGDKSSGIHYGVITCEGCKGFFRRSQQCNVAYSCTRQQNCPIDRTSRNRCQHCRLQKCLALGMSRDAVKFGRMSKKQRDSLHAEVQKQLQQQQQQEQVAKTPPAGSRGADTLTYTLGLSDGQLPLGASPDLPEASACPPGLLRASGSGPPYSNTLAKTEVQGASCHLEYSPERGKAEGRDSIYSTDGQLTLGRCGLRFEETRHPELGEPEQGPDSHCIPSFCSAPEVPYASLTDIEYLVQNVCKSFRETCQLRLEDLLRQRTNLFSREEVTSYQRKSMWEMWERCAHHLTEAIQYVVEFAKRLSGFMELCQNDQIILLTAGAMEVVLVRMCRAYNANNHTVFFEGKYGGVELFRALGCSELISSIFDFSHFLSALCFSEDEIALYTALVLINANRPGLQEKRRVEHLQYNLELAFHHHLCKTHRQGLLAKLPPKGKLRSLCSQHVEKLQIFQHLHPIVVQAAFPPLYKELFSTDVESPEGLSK
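Stable Schneider cell line, Gal4 DNA-binding domain fused to ROR gamma, UAS-luciferase. Cmpd 1 hr RT → CuSO4 700 uM final → 20 hr RT → luciferase reagent 10 min → luminescence.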
* hit, by the source's call; ? = inconclusive; . = no result shown; [ ] = dose if it differs, or a comment. Unless noted, the call rests on the fitted dose curve; in most records, active means well fitted curve in the direction sought with a large enough effect; inconclusive means small, poorly fitted or top-dose-only effect, or another doubt; inactive means no such curve, though single readings can be large; an effect the other way counts as inactive or inconclusive. Unless noted, on the % scale 0 is the no-effect control and ±100 the full control effect; potency means the concentration at half of the fitted maximal effect.

SMILES	ALDH1A1 inh	Gal4-VP16 FLuc	Sfp inh	PLK1 PBD inh	RORgamma inh
CCC/C=C(\CCC)C(NC(=O)c1ccco1)c1ccc(C(=O)OC)cc1 (stereo not drawn)	-14.1%	-6.1%	13.8%	.	5.4%
C[C@@]12C[C@H](O)C3[C@H](CCC4=CC(=O)CC[C@]43C)[C@H]1CC[C@@H]2c1csc(N)n1 (stereo partly drawn)	2µM*	.	.	.	.
Cc1cc(NS(=O)(=O)c2ccc(NC(=O)c3ccc([N+](=O)[O-])cc3)cc2)nc(C)n1	.	.	.	-9.8%	.
COc1cccc(NC(=O)CSc2ncc(S(=O)(=O)c3ccccc3)c(=O)[nH]2)c1	.	0.6%	23.9%	26.7µM*	9.0%
C=Cc1ccc(S(=O)(=O)O)cc1	.	6.2%	11.7%	.	-12.9%
CC(OC(=O)c1cccc(S(=O)(=O)N(C)C)c1)C(=O)NCC(=O)Nc1ccc(F)c(F)c1F (stereo not drawn)	.	.	.	-6.5%	.
CC(=O)N1CCC[C@@]2(CCN(C(c3ccccc3)c3ccccc3)C2)C1	-2.3%	-0.7%	17.5%	.	-26.2%
COc1cccc(-c2cnc3c(c2)C(=O)N([C@H](C)CO)C[C@@H](C)[C@H](CN(C)C(=O)Nc2ccccc2F)O3)c1	.	.	.	1.1%	.
O=C(CCN1C(=O)/C(=C\C=C\c2ccccc2)SC1=S)Nc1ccccc1C(=O)O	.	-3.6%	21.3%	29.9µM*	-0.4%
Cc1c(Cl)cccc1NC(=S)N1CCCCCC1	.	?	4.5%	-29.2%	14.1µM*
COc1ccc(-n2c(=O)c3c4c(sc3n3c(=S)[nH]nc23)CCCC4)cc1	-12.3%	12.6µM*	-7.4%	-23.2%	7.94µM*
COc1ccc(-c2coc3ccc(OC4OC(COC(C)=O)C(OC(C)=O)C(OC(C)=O)C4OC(C)=O)cc3c2=O)cc1 (stereo not drawn)	-7.1%	-10.2%	23.8%	.	20.5%
Cc1cc(C)c2c(=O)n3c(nc2c1)C(CC(C)C)NC(=O)c1cccnc1-3 (stereo not drawn)	.	.	.	-2.9%	.
Fc1ccccc1CSc1ccc(-c2ccco2)nn1	28.2µM*	-13.1%	56.2µM*	?	20.1%
O=S(=O)(Nc1c(O)ccc2ccccc12)c1ccccc1	.	.	.	23.8µM*	.
COCCNC(=O)C1=C(N)C(C(=O)Nc2ccc(C)c(S(=O)(=O)N3CCCCC3)c2)SC1=Nc1ccc(C)cc1C (stereo not drawn)	0.794µM*	-12.5%	-1.9%	-9.1%	-10.8%
O=C(CN1C(=O)/C(=C\c2cccc(Br)c2)Oc2ccccc21)NCCCN1CCOCC1	.	?	-24.3%	26.7µM*	?
COc1ccc(/C=C/c2nc3ccccc3c(=O)o2)cc1	.	7.94µM*	11.5%	-9.3%	4.47µM*
CCOc1ccccc1Nc1nc(-c2sc(C)nc2C)cs1	20µM*	?	?	-1.6%	8.91µM*
COCc1cc(=O)[nH]c(Nc2nc(C)c3ccccc3n2)n1	20µM*	?	18.1%	-12.2%	-13.7%
CO[C@H]1[C@H](O[C@H]2O[C@@H](C)[C@@H](O[C@@H]3C[C@](C)(O)[C@H](O)[C@H](C)O3)[C@@H](N(C)C)[C@@H]2O)[C@@H](CC=O)C[C@@H](C)[C@@H](O[C@H]2CC[C@H](N(C)C)[C@H](C)O2)/C=C\C=C/C[C@@H](C)OC(=O)C[C@H]1O	1.8%[20.9 µM]	-6.1%[17 µM]	20.0%	.	-5.6%[2.98 µM]
C[N+]1(CCC(=O)c2ccco2)CC2CCC(CC2)C1 (stereo not drawn)	4.9%[13.5 µM]	.	.	.	.
O=c1c2cc(N3CCOCC3)ccc2[nH]c(=S)n1Cc1cccc(Cl)c1	?	5.62µM*	18.7%	-16.6%	3.55µM*
CCOC(=O)c1ccc(NC(=O)c2nc[nH]c2C(=O)NCCCCCNC(=O)OC(C)(C)C)cc1	.	?	-4.7%	-5.5%	11.2µM*
CCCN1CC(CSC)C[C@H]2c3cccc4[nH]cc(c34)C[C@H]21 (stereo partly drawn)	-2.4%	-6.8%	8.1%	.	-13.6%
SMILES	ALDH1A1 inh	Gal4-VP16 FLuc	Sfp inh	PLK1 PBD inh	RORgamma inh
C[C@]12CC[C@@H]3c4ccc(O)cc4CC[C@H]3[C@@H]1CCC2OC(=O)CCC1CCCC1 (stereo partly drawn)	.	?	27.4%	.	7.6%[10 µM]
COc1ccc(NCc2ccc(OC)c(OC)c2)cc1	28.2µM*	-4.2%	-2.5%	.	-26.5%
O=C1C2=C(C(=O)c3ccccc31)C1O[C@](CCCCN3C(=O)c4ccccc4C3=O)(Cc3c1ccc1ccccc31)O2	.	4.2%[10 µM]	0.4%	.	-7.2%[10 µM]
CCCOc1ccc(CNC(=S)Nc2ccccc2)cc1Cl	.	7.08µM*	8.7%	-1.4%	5.01µM*
Clc1cccc(-c2nn3c(Cn4cnc5ccccc54)nnc3s2)c1	10µM*	-15.0%	20µM*	10.6µM*	-0.1%
O=C(N/N=C/c1cn(-c2cccs2)nc1-c1ccccc1)c1ccccc1Cl	?	7.94µM*	4.9%	-0.8%	3.55µM*

Screening results from PubChem BioAssay.
